According to the supplement of paper PMC4962491:
Structures can show the parent of a compound that is named as a salt. ± gives the standard deviation of the averaged measurements. Whole data set: some 1,600 compounds, median “mitochondrial oxygen consumption rate normalised to cell number, Z score over the library” near 0.065, cut for the lowest 2% near -2.2. Only a selection was taken, and the lowest values are over-represented in it overall.

These compounds were tested on FaDu (assay: mitochondrial oxygen consumption rate normalised to cell number, Z score over the library; higher = higher oxygen consumption (negative = OCR reduction)). Conditions: treatment time 24 h; assay medium: 5 mM galactose, 5 mM pyruvate, 4 mM glutamine; 10 µM.
Method: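 Primary screen: FaDu cells were incubated 24 h with Pharmakon 1600 / TDI oncology set compounds at 2 or 10 uM. Mitochondrial-specific OCR (basal minus 2 uM antimycin A) was measured on a Seahorse XF96 in assay medium with 5 mM galactose, 5 mM pyruvate and 4 mM glutamine, then corrected for Hoechst cell number and expressed as a Z score […]. Compounds that cut cell number by >66% were excluded. Two repeats.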

Compound | mitochondrial oxygen consumption rate normalised
CC1(C)[C@H](C(=O)O)N2C(=O)C[C@H]2S1(=O)=O | 0.32 ± 0.83
CCCCCCc1ccc(O)cc1O.Nc1c2ccccc2nc2ccccc12 | -2.93 ± 0.2
CCCCCCc1ccc(O)cc1O | 0.48 ± 0.24
Nc1c2c(nc3ccccc13)CCCC2 | 1.05 ± 0.93
O=C(O)c1cc(-c2ccccc2)nc2ccccc12 | 0.349 ± 0.05
O=C(Nc1cc(Cl)cc(Cl)c1O)c1c(O)c(Cl)cc(Cl)c1Cl | 1.06 ± 0.89
Oc1c(Cl)cc(Cl)c(Cl)c1Cc1c(O)c(Cl)cc(Cl)c1Cl | -6.031 ± 0.028
Oc1c(Cl)cc(Cl)cc1Sc1cc(Cl)cc(Cl)c1O | 6.804 ± 0.06
O=C(NCc1ccccc1)OCCO | 1.42 ± 0.86
CCCCC(CC)COc1ccc(-c2nc(-c3ccc(OC)cc3)nc(-c3ccc(OCC(CC)CCCC)cc3O)n2)c(O)c1 (centres undefined) | 0.282 ± 0.45
Cc1ccccc1OCC(O)CO (centres undefined) | -0.432 ± 0.61
O=C1C(O)=C(O)C(=O)C(O)=C1O | 0.611 ± 0.72
Cc1oc(=O)oc1CN1CCN(c2cc3c(cc2F)c(=O)c(C(=O)O)c2n3C(C)S2)CC1 (centres undefined) | 0.0314 ± 0.4
NC(=O)CCCCC1CCSS1 (centres undefined) | 1.43 ± 0.3
CCN[C@@H]1C[C@H](N)[C@@H](O[C@H]2OC(CN)=CC[C@H]2N)[C@H](O)[C@H]1O[C@H]1OC[C@](C)(O)[C@H](NC)[C@H]1O | 1.16 ± 0.38
O=C1/C(=C/c2cccs2)CCC/C1=C\c1cccs1 | 0.0645 ± 0.73
CC(C)n1c(/C=C/C(O)CC(O)CC(=O)O)c(-c2ccc(F)cc2)c2ccccc21 (centres undefined) | -1.03 ± 0.072
CC(=O)[C@@]1(O)CC[C@H]2[C@@H]3C=C(Cl)C4=CC(=O)[C@@H]5C[C@@H]5[C@]4(C)[C@H]3CC[C@@]21C | -0.129 ± 1.6
Cc1cc(/C=C/c2ccc3cc(N(C)C)ccc3[n+]2C)c(C)n1-c1ccccc1 | -5.57 ± 0.19
COc1cc2/c(=N/c3ccc(Br)cc3F)nc[nH]c2cc1OCC1CCN(C)CC1 [vandetanib] | 0.909 ± 1.7
CCN(CC)C(=O)c1cccnc1 | -0.362 ± 0.74
OCc1ccccc1O[C@@H]1O[C@H](CO)[C@@H](O)[C@H](O)[C@H]1O | 0.956 ± 0.64

Compound | mitochondrial oxygen consumption rate normalised
O=C(c1ccc(OCCN2CCCCC2)cc1)c1c(-c2ccc(O)cc2)sc2cc(O)ccc12 [Raloxifene HCl] | -0.567 ± 1.1
O=C(c1ccc(OCCN2CCCCC2)cc1)c1c(-c2ccc(O)cc2)sc2cc(O)ccc12 | -0.0851 ± 0.4
COc1ccc(-n2nc(CCC(=O)N(C)O)cc2-c2ccc(Cl)cc2)cc1 | -0.88 ± 0.44
FC(F)(Cl)C(F)(F)Cl | 0.262 ± 0.59
CC12CCC(CC1=O)C2(C)C (centres undefined) | 0.477 ± 0.051
C/C(=C\c1csc(C)n1)[C@@H]1C[C@@H]2O[C@]2(C)CCC[C@H](C)[C@H](O)[C@@H](C)C(=O)C(C)(C)[C@@H](O)CC(=O)N1 [Ixabepilone] | -0.637 ± 0.14
OC[C@H]1O[C@@H](O[C@@H]2[C@@H](CO)OC(O)(CO)[C@H]2O)[C@H](O)[C@@H](O)[C@H]1O (mixture of isomers) | 1.09 ± 0.68
CN(C)CC(c1ccc(O)cc1)C1(O)CCCCC1 (centres undefined) | 0.524 ± 0.65
S=C=Nc1ccc(N=C=S)cc1 | 0.759 ± 0.026
CC(=O)O[C@H]1C(=O)[C@@]2(C)[C@H]([C@H](OC(=O)c3ccccc3)[C@]3(O)C[C@H](OC(=O)[C@H](O)[C@@H](NC(=O)c4ccccc4)c4ccccc4)C(C)=C1C3(C)C)[C@]1(OC(C)=O)CO[C@@H]1C[C@@H]2O [Paclitaxel] | -0.326 ± 0.26
CC(=O)O[C@H]1C(=O)[C@@]2(C)[C@H]([C@H](OC(=O)c3ccccc3)[C@]3(O)C[C@H](OC(=O)[C@H](O)[C@@H](NC(=O)c4ccccc4)c4ccccc4)C(C)=C1C3(C)C)[C@]1(OC(C)=O)CO[C@@H]1C[C@@H]2O | 0.221 ± 0.61
CCCCCC(C)N (centres undefined) | -0.846 ± 0.93
CC#CCn1c(N2CCC[C@@H](N)C2)nc2c1c(=O)n(Cc1nc(C)c3ccccc3n1)c(=O)n2C | 0.0591 ± 0.1
CCCCC(=O)O[C@H]1CC[C@H]2[C@@H]3CCc4cc(O)ccc4[C@H]3CC[C@]12C | -0.519 ± 0.44
CCCCC(CC)CN=C(N)N=C(N)NCCCCCCNC(N)=NC(N)=NCC(CC)CCCC (centres undefined) | -4.17 ± 0.22
CCCCC(CC)COC(=O)CC(C(=O)OCC(CC)CCCC)S(=O)(=O)O (centres undefined) | 0.149 ± 0.34
CC(=O)Nc1ccc(OC(=O)c2ccccc2O)cc1 | -0.337 ± 0.25
CC(CCc1ccc(O)cc1)NCC(O)c1ccc(O)cc1 (centres undefined) | 0.0984 ± 0.26
CNNCc1ccc(C(=O)NC(C)C)cc1 [Procarbazine HCl] | 0.127 ± 0.26
CNNCc1ccc(C(=O)NC(C)C)cc1 | 0.342 ± 0.2
C[C@H]1C[C@H]2[C@@H]3CCC4=CC(=O)C=C[C@]4(C)[C@@]3(F)[C@@H](O)C[C@]2(C)[C@@]1(O)C(=O)COP(=O)(O)O | -0.398 ± 0.27
CS(=O)(=O)OCCCCOS(C)(=O)=O | 0.716 ± 1.1

Compound | mitochondrial oxygen consumption rate normalised
CS(=O)(=O)OCCCCOS(C)(=O)=O [Busulfan] | 0.391 ± 1.2
O=C(Nc1ccc([N+](=O)[O-])cc1Cl)c1cc(Cl)ccc1O | -5.97 ± 0.27
NC(=O)c1ccc([N+](=O)[O-])cc1Cl | 0.965 ± 0.77
O=C(O)COCCN1CCN([C@H](c2ccccc2)c2ccc(Cl)cc2)CC1 | -0.965 ± 0.4
COc1ccc2nc3cc(Cl)ccc3c(Nc3cc(CN4CCCC4)c(O)c(CN4CCCC4)c3)c2n1 | -0.0207 ± 0.29
COc1cc2c(N3CCN(C(=O)Nc4ccc(OC(C)C)cc4)CC3)ncnc2cc1OCCCN1CCCCC1 | 0.241 ± 0.61
COc1ccc(OC)c(C(O)CNC(=O)CN)c1 (centres undefined) | 0.934 ± 0.11
C[n+]1ccccc1/C=N/O | 0.788 ± 0.1
Cc1ncc(C[n+]2csc(CCO)c2C)c(N)n1 | 1.53 ± 0.67
CC1(O)CCC(C(C)(C)O)CC1 (centres undefined) | 0.228 ± 0.62
CO[C@@]12[C@H](COC(N)=O)C3=C(C(=O)C(C)=C(N)C3=O)N1C[C@@H]1N[C@@H]12 | -2.77 ± 0.14
O=C(O)CCC(=O)OC[C@@H](NC(=O)C(Cl)Cl)[C@H](O)c1ccc([N+](=O)[O-])cc1 | -1.19 ± 0.7
CC1CC(OC(=O)C(O)c2ccccc2)CC(C)(C)C1 (centres undefined) | 0.62 ± 0.34
C[C@@H](c1ncncc1F)[C@](O)(Cn1cncn1)c1ccc(F)cc1F | -0.0277 ± 0.47
Cc1cc(N)c2ccccc2[n+]1CCCCCCCCCC[n+]1c(C)cc(N)c2ccccc21 | -2.58 ± 0.47
O=C1NS(=O)(=O)c2ccccc21 | 0.156 ± 0.036
COC(=O)C(N)CS (centres undefined) | 0.244 ± 0.32
CC(=O)CC(c1ccc([N+](=O)[O-])cc1)c1c(O)c2ccccc2oc1=O (centres undefined) | 0.325 ± 0.51
CCOc1cc(NC(C)=O)ccc1C(=O)OC | -0.0275 ± 0.23
CO[C@H](C(=O)[C@@H](O)[C@@H](C)O)[C@@H]1Cc2cc3cc(O[C@H]4C[C@@H](O[C@@H]5C[C@@H](O)[C@H](O)[C@@H](C)O5)[C@H](O)[C@@H](C)O4)c(C)c(O)c3c(O)c2C(=O)[C@H]1O[C@H]1C[C@@H](O[C@@H]2C[C@@H](O)[C@@H](O[C@@H]3C[C@](C)(O)[C@H](O)[C@@H](C)O3)[C@@H](C)O2)[C@H](O)[C@@H](C)O1 | -3.768 ± 0.0062
CC1CC2C3CCC4=CC(=O)C=CC4(C)C3(F)C(O)CC2(C)C1C(=O)CO (centres undefined) | 0.242 ± 0.014
CC(C)CCCC(C)NC(C)C (centres undefined) | 0.505 ± 0.85

Compound | mitochondrial oxygen consumption rate normalised
CNC(=O)c1c(I)c(NC(C)=O)c(I)c(C(=O)O)c1I | -0.0805 ± 0.4
CN1CCCN=C1/C=C/c1cccc(O)c1 | 0.441 ± 0.03
CCOc1ccc(S(=O)(=O)O)c2cccnc12 | 0.206 ± 0.45
CC(C)(C)CC(C)(C)c1cc(Cc2cc(C(C)(C)CC(C)(C)C)cc(-n3nc4ccccc4n3)c2O)c(O)c(-n2nc3ccccc3n2)c1 | 0.425 ± 0.54
O=C1c2ccccc2C(=O)C1c1ccccc1 | -1.52 ± 0.92
NC[C@H]1O[C@H](O[C@H]2[C@H](O[C@@H]3O[C@H](CO)[C@@H](O)[C@H]3O)[C@@H](O)[C@H](N)C[C@@H]2N)[C@H](N)[C@@H](O)[C@@H]1O | 0.994 ± 0.3
CCCCC(CC)COC(=O)C=Cc1ccc(OC)cc1 (centres undefined) | 0.103 ± 0.58
CC(COc1ccccc1)NC(C)C(O)c1ccc(O)cc1 (centres undefined) | 0.554 ± 0.81
CC(NCCc1ccc(O)cc1)C(O)c1ccc(O)cc1 (centres undefined) | -0.342 ± 0.3
CCCCCCCCNC(C)C(O)c1ccc(SC(C)C)cc1 (centres undefined) | -3.24 ± 0.087
CCCCC(CC)COC(=O)c1ccccc1O (centres undefined) | 0.409 ± 0.072
C=CCOC(Cn1ccnc1)c1ccc(Cl)cc1Cl (centres undefined) | -0.834 ± 0.055
Clc1ccc(COC(Cn2ccnc2)c2ccc(Cl)cc2Cl)c(Cl)c1 (centres undefined) | -0.399 ± 0.35
Clc1ccc(COC(Cn2ccnc2)c2ccc(Cl)cc2Cl)cc1 (centres undefined) | -2.19 ± 0.39
NC(=O)[C@@H]1CCCN1C(=O)[C@H](Cc1c[nH]cn1)NC(=O)[C@@H]1CCC(=O)N1 | -1.1 ± 0.47
CC(C)CC(N)=O | 0.337 ± 0.48
O=C([O-])/C=C/C(=O)[O-].[Fe+2] | -0.129 ± 0.31
CC(=O)Oc1cccc(O)c1 | 0.689 ± 0.62
CC(O)C(=O)O.N (centres undefined) | 0.0377 ± 0.64
Nc1ncn([C@@H]2O[C@H](CO)[C@@H](O)[C@H]2O)c(=O)n1 | -2.25 ± 0.072
Nc1ncn([C@H]2C[C@H](O)[C@@H](CO)O2)c(=O)n1 [Decitabine] | 0.0464 ± 0.58
Nc1ncn([C@@H]2O[C@H](CO)[C@@H](O)[C@H]2O)c(=O)n1 [Azacitidine] | 0.38 ± 0.39

Compound | mitochondrial oxygen consumption rate normalised
Nc1ccn([C@@H]2O[C@H](CO)[C@@H](O)[C@@H]2O)c(=O)n1 [Cytarabine;  Ara-C] | 1.36 ± 0.84
Nc1ccn([C@@H]2O[C@H](CO)[C@@H](O)[C@@H]2O)c(=O)n1 | 0.901 ± 0.043
S=c1[nH]cnc2nc[nH]c12 | -1.7 ± 0.17
Nc1nc2[nH]cnc2c(=S)[nH]1 | -2.58 ± 0.18
Nc1nc2[nH]cnc2c(=S)[nH]1 [Thioguanine] | 0.0465 ± 0.27
CN1CCN(c2cc3c(cc2F)c(=O)c(C(=O)O)cn3-c2ccc(F)cc2)CC1 | -0.0696 ± 0.52
CCCCCCCCCCCCCCCCOP(=O)([O-])OCC[N+](C)(C)C | -1.18 ± 0.45
CCC(=O)NCC[C@@H]1CCc2ccc3c(c21)CCO3 | -0.125 ± 0.067
CCN(CC)CCNC(=O)c1c(C)[nH]c(/C=C2\C(=O)Nc3ccc(F)cc32)c1C [Sunitinib Malate] | -0.335 ± 0.17
CCCCCCCCCCOc1cc2c(O)c(C(=O)OCC)cnc2cc1OCC | -0.591 ± 0.88
Cc1cc2nc3ccc(N(C)C)cc3[s+]c2cc1N | -0.959 ± 0.51
CN(C)CCC=C1c2ccccc2COc2ccccc21 | 0.0965 ± 0.76
CC(=O)Oc1cc(C(C)C)c(OCCN(C)C)cc1C | -0.219 ± 0.18
O=C1CC[C@@H](C(=O)O)N1 | 0.186 ± 1.2
O=C1[C@H](CC[C@H](O)c2ccc(F)cc2)[C@@H](c2ccc(O)cc2)N1c1ccc(F)cc1 | -0.13 ± 0.35
COc1ccc2c(c1OC)C(=O)O[C@@H]2[C@H]1c2c(cc3c(c2OC)OCO3)CCN1C | 0.129 ± 0.48
COc1ccc2cc3[n+](cc2c1OC)CCc1cc2c(cc1-3)OCO2 | -5.87 ± 0.012
CC[C@H]1OC(=O)[C@H](C)C(=O)[C@H](C)[C@@H](O[C@@H]2O[C@H](C)C[C@H](N(C)C)[C@H]2O)[C@](C)(OC)C[C@@H](C)C(=O)[C@H](C)[C@H]2N(CCCCn3cnc(-c4cccnc4)c3)C(=O)O[C@]12C | -0.0307 ± 0.49
NC(=O)NS(=O)(=O)c1ccc(N)cc1 | 0.826 ± 1.4
Cc1cc(-c2ccc(/N=N/c3ccc4c(S(=O)(=O)O)cc(S(=O)(=O)O)c(N)c4c3O)c(C)c2)ccc1/N=N/c1ccc2c(S(=O)(=O)O)cc(S(=O)(=O)O)c(N)c2c1O | 1.24 ± 1
Cc1cc(=O)oc2cc(O)ccc12 | 0.758 ± 0.23
